The campaign covered roughly 5,500 compounds. About 2,000 (36%) were called active. Another 18% or so got no clear call; they are omitted. Cut-off read from the data, not from the text of the source: active = normalized growth mostly below about 0.91 (no sharp cut-off); inconclusive = no clear call, values can overlap the other calls; inactive = mostly above about 0.92. The list shows a part of the results.
Assay: chemical genetic growth profiling, strain panel (AID 1159580);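 note: tested at 20 µM; growth read once vehicle control cultures reached saturation at 30 °C; 1 = growth at the plate median or of vehicle wells; lower values mean less growth of the strain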
Conditions: growth OD

Measured: normalized growth

COc1ccc2c(c1)CCC1C2CCC2(C)C1C[C@@H](O)C2O (stereo not given in full)
active: S. cerevisiae deletion strains, locus YLR262C, strain YPT6 (second series), active compounds read low 0.755 | S. cerevisiae deletion strains, locus YLR320W, strain mms22, active compounds read low 0.876 | S. cerevisiae deletion strains, locus YNL071W, strain lat1, active compounds read low 0.833
inactive: S. cerevisiae deletion strains, locus YJL187C, strain SWE1, active compounds read low 0.991 | S. cerevisiae deletion strains, locus YJR043C, strain POL32, active compounds read low 0.999 | S. cerevisiae deletion strains, locus YJR075W, strain HOC1, active compounds read low 0.982 | S. cerevisiae deletion strains, locus YKL009W, strain mrt4, active compounds read low 0.948 | S. cerevisiae deletion strains, locus YKL068W, active compounds read low 1 | S. cerevisiae deletion strains, locus YKL085W, strain MDH1 (second series), active compounds read low 0.997 | S. cerevisiae deletion strains, locus YKL085W, strain MDH1, active compounds read low 0.997 | S. cerevisiae deletion strains, locus YKL160W, strain elf1, active compounds read low 0.958 | S. cerevisiae deletion strains, locus YKL190W, strain CNB1, active compounds read low 1.01 | S. cerevisiae deletion strains, locus YKR001C, strain vps1, active compounds read low 0.956 | S. cerevisiae deletion strains, locus YKR026C, strain gcn3, active compounds read low 0.994 | S. cerevisiae deletion strains, locus YKR091W, strain srl3, active compounds read low 0.997 | S. cerevisiae deletion strains, locus YLL001W, strain dnm1, active compounds read low 0.966 | S. cerevisiae deletion strains, locus YLL026W, active compounds read low 0.974 | S. cerevisiae deletion strains, locus YLL041C, strain sdh2, active compounds read low 0.982 | S. cerevisiae deletion strains, locus YLR027C, strain aat2, active compounds read low 0.974 | S. cerevisiae deletion strains, locus YLR039C, strain RIC1, active compounds read low 0.947 | S. cerevisiae deletion strains, locus YLR058C, strain SHM2, active compounds read low 1 | S. cerevisiae deletion strains, locus YLR102C, strain apc9, active compounds read low 0.99 | S. cerevisiae deletion strains, locus YLR221C, strain rsa3, active compounds read low 0.929 | S. cerevisiae deletion strains, locus YLR258W, strain gsy2, active compounds read low 0.965 | S. cerevisiae deletion strains, locus YLR262C, strain YPT6, active compounds read low 0.943 | S. cerevisiae deletion strains, locus YLR268W, strain sec22, active compounds read low 0.973 | S. cerevisiae deletion strains, locus YLR330W, strain CHS5, active compounds read low 1.01 | S. cerevisiae deletion strains, locus YLR342W, strain FKS1 (second series), active compounds read low 0.912 | S. cerevisiae deletion strains, locus YLR342W, strain FKS1, active compounds read low 0.947 | S. cerevisiae deletion strains, locus YLR357W, strain rsc2, active compounds read low 0.987 | S. cerevisiae deletion strains, locus YLR370C, strain arc18, active compounds read low 1 | S. cerevisiae deletion strains, locus YLR371W, strain rom2, active compounds read low 0.985 | S. cerevisiae deletion strains, locus YLR384C, strain iki3, active compounds read low 1.01 | S. cerevisiae deletion strains, locus YLR418C, strain cdc73, active compounds read low 0.894 | S. cerevisiae deletion strains, locus YML016C, strain PPZ1, active compounds read low 1.01 | S. cerevisiae deletion strains, locus YML032C, strain rad52, active compounds read low 0.972 | S. cerevisiae deletion strains, locus YML120C, strain ndi1, active compounds read low 0.998 | S. cerevisiae deletion strains, locus YML124C, strain tub3, active compounds read low 0.998 | S. cerevisiae deletion strains, locus YMR058W, strain fet3, active compounds read low 0.968 | S. cerevisiae deletion strains, locus YMR078C, strain ctf18, active compounds read low 0.992 | S. cerevisiae deletion strains, locus YMR125W, strain sto1, active compounds read low 1.01 | S. cerevisiae deletion strains, locus YMR129W, active compounds read low 1.01 | S. cerevisiae deletion strains, locus YMR205C, strain PFK2, active compounds read low 0.964 | S. cerevisiae deletion strains, locus YMR223W, strain ubp8, active compounds read low 0.965 | S. cerevisiae deletion strains, locus YMR231W, strain pep5, active compounds read low 0.998 | S. cerevisiae deletion strains, locus YMR307W, strain GAS1, active compounds read low 0.782 | S. cerevisiae deletion strains, locus YNL067W, strain RPL9B, active compounds read low 0.979 | S. cerevisiae deletion strains, locus YNL128W, strain TEP1, active compounds read low 0.992 | S. cerevisiae deletion strains, locus YNL209W, strain ssb2, active compounds read low 1 | S. cerevisiae deletion strains, locus YNL233W, strain BNI4, active compounds read low 0.989 | S. cerevisiae deletion strains, locus YNL248C, strain rpa49, active compounds read low 0.979 | S. cerevisiae deletion strains, locus YNL250W, strain rad50, active compounds read low 0.983 | S. cerevisiae deletion strains, locus YNL271C, strain bni1, active compounds read low 0.983 | S. cerevisiae deletion strains, locus YNL298W, strain CLA4, active compounds read low 0.966 | S. cerevisiae deletion strains, locus YNL307C, strain MCK1, active compounds read low 0.967 | S. cerevisiae deletion strains, locus YNL322C, strain KRE1 (second series), active compounds read low 1.01 | S. cerevisiae deletion strains, locus YNR049C, strain mso1, active compounds read low 1.01 | S. cerevisiae deletion strains, locus YNR052C, strain pop2, active compounds read low 0.987 | S. cerevisiae deletion strains, locus YOL006C, strain TOP1, active compounds read low 0.902 | S. cerevisiae deletion strains, locus YOL012C, strain htz1 0.926 | S. cerevisiae deletion strains, locus YOL147C, strain pex11, active compounds read low 1 | S. cerevisiae deletion strains, locus YOR001W, strain rrp6, active compounds read low 0.986 | S. cerevisiae deletion strains, locus YOR061W, strain CKA2, active compounds read low 1.01 | S. cerevisiae deletion strains, locus YOR069W, strain VPS5, active compounds read low 1.01 | S. cerevisiae deletion strains, locus YOR070C, strain gyp1, active compounds read low 0.998 | S. cerevisiae deletion strains, locus YOR080W, strain dia2, active compounds read low 1 | S. cerevisiae deletion strains, locus YOR083W, strain WHI5, active compounds read low 0.914 | S. cerevisiae deletion strains, locus YOR106W, strain vam3, active compounds read low 0.916 | S. cerevisiae deletion strains, locus YOR136W, strain idh2, active compounds read low 0.997 | S. cerevisiae deletion strains, locus YOR144C, strain elg1, active compounds read low 0.995 | S. cerevisiae deletion strains, locus YOR184W, strain ser1, active compounds read low 0.945 | S. cerevisiae deletion strains, locus YOR265W, strain rbl2, active compounds read low 0.999 | S. cerevisiae deletion strains, locus YOR270C, strain vph1, active compounds read low 1.11 | S. cerevisiae deletion strains, locus YOR290C, strain snf2, active compounds read low 0.94 | S. cerevisiae deletion strains, locus YOR316C, strain cot1, active compounds read low 0.991 | S. cerevisiae deletion strains, locus YPL051W, strain arl3, active compounds read low 0.941 | S. cerevisiae deletion strains, locus YPL078C, strain atp4, active compounds read low 0.929 | S. cerevisiae deletion strains, locus YPL106C, strain sse1, active compounds read low 1.03 | S. cerevisiae deletion strains, locus YPL240C, strain hsp82, active compounds read low 1.01 | S. cerevisiae deletion strains, locus YPR119W, strain clb2, active compounds read low 0.991 | S. cerevisiae deletion strains, locus YPR141C, strain kar3, active compounds read low 0.993 | S. cerevisiae deletion strains, locus YPR163C, strain tif3, active compounds read low 0.985 | S. cerevisiae deletion strains, locus YPR167C, strain met16, active compounds read low 0.991 | S. cerevisiae deletion strains, strain wtn01, active compounds read low 0.978 | S. cerevisiae strains, strain wild type, active compounds read low 1.01
